# Source: the supplement of paper PMC10338343
# ± gives the standard deviation.
# System: MILI (PIWIL2) piRISC loaded with L1MC piRNA (26 nt)
# Test: pre-steady-state target cleavage rate (min^-1); guide: L1MC piRNA 5'p-UAACUAAAUACUAUGCAAGCUGUAGG; MIWI and MILI are mouse PIWI proteins and EfPiwi is from a freshwater sponge; tags in brackets are library labels; higher = faster piRNA-guided slicing of the target
# Summary of the method: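 At 33 °C in HEPES–potassium acetate buffer, a transcribed, DNA-blocked target RNA library […] was exposed for 0–8 or 0–960 min to 1 nM active affinity-purified piRISC carrying a single synthetic guide, with or without 500 nM GTSF1 partner protein. Uncleaved targets were sequenced and normalised to depth and to weakly complementary targets. With three trials pooled and k3 capped at 0.0001 min^-1, a burst-and-steady-state fit produced the pre-steady-state cleavage rate.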
# [1] = auxiliary factor: 500 nM mouse GTSF1
# [2] = auxiliary factor: none (no GTSF1)
# 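Also: 1 nM active piRISC with 0.1 nM target library at 33 °C single turnover.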
Sequence,pre-steady-state target cleavage rate [1],pre-steady-state target cleavage rate [2]
UCCUGGAUCAGCUUGCGUAGUAUUUAGUUA,0.192 ± 0.017,0.0107 ± 0.0029
UCCUGGAUGUCCUUGCAUACAUUUUAGUUA,0.00731 ± 0.0047,0.00422 ± 0.0019
UCCUGGAACAGCUUGCUUAGUAUUUACUUA,0.187 ± 0.032,0.00316 ± 0.0028
UCCUGGAUGAGCAUGCUUAGUAUUUAGUUA,0.115 ± 0.011,0.0087 ± 0.0027
UCCUGCUACAGCUUCGUUAGUAUUUAGUUA,0.239 ± 0.022,0.00333 ± 0.0027
UCCUGGAUGAGGUUGCAUAGUAUUUAGUUA,0.129 ± 0.015,0.0136 ± 0.0032
UCCUGGAUGUCCUUGCAUUGUAUAUAGUUA,0.0803 ± 0.022,0.00438 ± 0.0024
UCCUGGUACAGCUUGCAUAGUUAAUAGUUA,0.0312 ± 0.01,0.00424 ± 0.0026
UCCUGGUACAGCUUGCAUAGAAAUUAGUUA,0.0374 ± 0.011,0.00311 ± 0.0031
UCCUGGAUGAGCUUGCAUAGUGUUUAGUUA,0.117 ± 0.016,0.00732 ± 0.0031
UCCUGGAUGUCCUUGGAUAGUAUAUAGUUA,0.165 ± 0.035,0.0038 ± 0.0025
UCCUCCUACUGCUUGCAAAGUAUUUAGUUA,0.138 ± 0.011,0.00644 ± 0.0018
UCCUGGAUCAGCUUGCUAAGUAUUUAGUUA,0.0871 ± 0.012,0.0065 ± 0.0021
UCCUGGUUCAGCUUGCAUAGAAUUUAGUUA,0.0374 ± 0.011,0.003 ± 0.0029
UCCUGGAUGAGCUUGCAAAGUAUUUAGUAA,0.085 ± 0.015,0.00635 ± 0.0025
UCCUGGAUGAGCUUGCAAAGUAUAUAGUUA,0.148 ± 0.02,0.00576 ± 0.0029
UCCUGGAUGUCCUUGCAUAGUUUUAAGUUA,0.0115 ± 0.0059,0.00312 ± 0.0026
UCCUGGAACAGCUACCAUAGUAUUUAGUAA,0.23 ± 0.028,0.00298 ± 0.0029
UCCUCCUACAGCUUGCUAUGUAUUUAGUUA,0.0502 ± 0.011,0.00506 ± 0.0018
UCCUGGAUCACGUUGCAUAGUAUUUAGUAA,0.18 ± 0.024,0.00365 ± 0.0029

Sequence,pre-steady-state target cleavage rate [1],pre-steady-state target cleavage rate [2]
UCCUGGAUGUCGUUGCAUAGUAUUUAGUA,0.148 ± 0.022,0.00424 ± 0.0026
UCCUGGUACAGCUUGCAUAGAUUUUAGUUA,0.0355 ± 0.0097,0.00346 ± 0.0029
UCCUGGAUGUCCUUGCAUAGUAUUUAGUUG [g2:g19:cont:t1G],0.0765 ± 0.0096,0.00821 ± 0.002
UCCUGGAUGAGCUUGCAUAGUUAUUAGUUA,0.00731 ± 0.0048,0.00364 ± 0.0023
UCCUGGAACUGCUUGCAUAGUAUUUACUUA,0.0984 ± 0.027,0.00292 ± 0.0023
UCCUGGUACAGCUUGCAUAUAUUUAGUUA,0.035 ± 0.011,0.00493 ± 0.0024
UCCUGGAUGUGCUAGCAUAGAAUUUAGUUA,0.0105 ± 0.0042,0.00267 ± 0.0022
UCCUGGAUCAGCUUGCAUACUAAUUAGUUA,0.0215 ± 0.0055,0.00367 ± 0.0023
UCCUGGAUGUCGAUGCAUAGUAUCUUAGUUA,0.0692 ± 0.013,0.00487 ± 0.0024
UCCUGGAUGUCCAAGCAUAGUAUUUAGUAA,0.0187 ± 0.0069,0.00309 ± 0.0027
UCCUGGAUGAGCUUCCUUAGUAUUUAGUUA,0.132 ± 0.019,0.00577 ± 0.0024
UCCUGGAUGUCCUUGCAUUGUAUUAAGUUA,0.0479 ± 0.012,0.00424 ± 0.0019
UCCUGGAUGUCGUUGCAUAGUAUUUAGUCA,0.146 ± 0.024,0.00639 ± 0.002
UCCUGGAUGUGCUUGGAUAGUAUUAAGUUA,0.0647 ± 0.018,0.00591 ± 0.0023
UCCUGGUAGUGCUUGCAUAGUAUUUAGUAA,0.191 ± 0.032,0.00505 ± 0.0031
UCCUGGAACAGCUUGCUUAGUUUUUAGUUA,0.0579 ± 0.012,0.00375 ± 0.0024
UCCUGGAUGUCGUUGCAUAGUAUUUAGUAA,0.191 ± 0.03,0.00351 ± 0.0029
UCCUGGAUGUCGUUGCAUAGUAUUUAGUUUA,0.178 ± 0.018,0.0103 ± 0.0039
UCCUGGAUGUCCUUGCAUAGUACUUUAGUUA,0.0282 ± 0.011,0.00534 ± 0.0022
UCCUGGAUGUGCUUGCUAUGUAUUUAGUUA,0.00774 ± 0.0037,0.00498 ± 0.0024

Sequence,pre-steady-state target cleavage rate [1],pre-steady-state target cleavage rate [2]
UCCUGGAUGUCGUUGCAUAGUAUUAUAGUUA,0.173 ± 0.03,0.00429 ± 0.0034
UCCUGGUACACGAUGCAUAGUAUUUAGUUA,0.252 ± 0.058,0.00395 ± 0.0035
UCCUCCUUGAGCUUGCAUAGUAUUUAGUAA,0.217 ± 0.025,0.00389 ± 0.0017
UCCUGGUACAGGUUGCAUAGUUUUUAGUUA,0.039 ± 0.011,0.00732 ± 0.0043
UCCUGGUACAGCUUGGAUAGUAUUAAGUUA,0.174 ± 0.038,0.00474 ± 0.0033
UCCUGGAUCAGCUUGCAUUGUUUUUAGUUA,0.0121 ± 0.0054,0.00431 ± 0.0023
UCCUGGAUGUCCUUGGAUAGUAAUUAGUUA,0.411 ± 0.1,0.00325 ± 0.0027
UCCUGGAUGAGCUUGCUAUGUAUUUAGUUA,0.00711 ± 0.0026,0.00524 ± 0.0027
UCCUGGAUGAGCUUGCAGAGUAUUUAGUUA,0.0869 ± 0.0095,0.00792 ± 0.0024
UCCUGGAACAGACUUGCAUAGUAUUUAGUUA,0.217 ± 0.014,0.00682 ± 0.0024
UCCUGGAUGUCGUUGCAUAGUAUUUCAGUUA,0.0621 ± 0.017,0.00397 ± 0.0033
UCCUGGUACAGCUUGCAAUGUAUUUAGUUA,0.0755 ± 0.013,0.0121 ± 0.0029
UCCUGGAACAGCUAGCAUAGUAUAUAGUUA,0.229 ± 0.026,0.00524 ± 0.0027
UCCUCCUACAGCUUGACAUAGUAUUUAGUUA,0.267 ± 0.018,0.00554 ± 0.0024
UCCUGGAUGUCGUUUCAUAGUAUUUAGUUA,0.0434 ± 0.0083,0.00464 ± 0.0023
UCCUGGAUGUCGAUGCAUAGUAUUUAGUUU [g2:g17:cont:t1U],0.09 ± 0.011,0.00618 ± 0.0021
UCCUGGAUGUGCUUGCAUAGUAUUUUAGUUA,0.101 ± 0.018,0.0102 ± 0.0031
UCCUGGAACAGCAUGCAUAGUAUUAAGUUA,0.219 ± 0.027,0.00548 ± 0.0019
UCCUGGAUGAGCUUGCAAUGUAUUUAGUAA,0.0194 ± 0.0045,0.00717 ± 0.0024
UCCUGGAUGUCGUCGCAUAGUAUUUAGUUA,0.0893 ± 0.012,0.00436 ± 0.0024
